In the supplement of paper PMC10849652:
The full data set covers some 7,900 targets. This sample favours those with a hit. About 0.6% of all pairs of compound and target were hits. Values without a mark were called inactive.

Legend:
Experiment in all cases: log2 fold change, soluble protein after heating vs DMSO (PISA); higher = thermal stabilisation; K562 cells, 10 uM, 30 min; active = over 0.2 and 3.5 SD of the protein, either way, in both replicates (recomputed)
[1] = compound: C1COCCN1CCN2C3=CC=CC=C3N=C2NC(=O)C4=CC(=CC=C4)[N+](=O)[O-] [IRAK-1-4 Inhibitor I]
In short: (§1)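 For each measurement, 10 μM compound was applied for 30 min to K562 cells at 2×10^6 cells/mL. Aliquots were heated for 3 min across 48°C-58°C, pooled, and extracted in PBS with 0.5% NP-40 at 4°C; the supernatant after 21,000xg for 90 min was soluble protein. This was quantified by TMTpro 16plex LC-MS/MS with channel sums equalised, and thermal stability was reported relative to control samples from duplicates, on a log2 fold-change scale.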

[2] = compound: C=CC(=O)N1CCC[C@@H](n2nc(-c3ccc(Oc4ccccc4)cc3)c3c(N)ncnc32)C1 [ibrutinib]
In short: as §1

[3] = compound: CC(=O)c1cnc2ccc(-c3cc(Cl)c(O)c(Cl)c3)nc2c1N[C@H]1CC[C@H](CN(C)C)CC1
In short: as §1

[4] = compound: CC(C)(C)Cn1c(N)nc2ccc(-c3[nH]c(C(C)(C)C)nc3-c3ccc(F)cc3)nc21 [ralimetinib]
In short: as §1

[5] = compound: CC(C)(O)CC(=O)NCCn1ccc2ncnc(Nc3ccc(Oc4cccc(C(F)(F)F)c4)c(Cl)c3)c21
In short: as §1

[6] = compound: CC(C)C1=C2N=C(C=C(N2N=C1)NCC3=CC=CC=C3)NCCCCCCN
In short: as §1

[7] = compound: CC(C)C[C@@H](C=O)NC(=O)[C@H](CC(C)C)NC(=O)[C@H](CC(C)C)NC(=O)OCc1ccccc1
In short: as §1

[8] = compound: CC(C)N(C[C@H]1O[C@@H](n2cnc3c(N)ncnc32)[C@H](O)[C@@H]1O)[C@H]1C[C@@H](CCc2nc3cc(C(C)(C)C)ccc3[nH]2)C1 [pinometostat]
In short: as §1

[9] = compound: CC1=C(C(CC(=O)N1)C2=CC=C(C=C2)C(F)(F)F)C(=O)NC3=C(C=C4C(=C3)C=NN4)F
In short: as §1

[10] = compound: CC1=C(C2=C(C=C1)C(=O)C3=CC=CC=C3N2CCCN)C
In short: as §1

[11] = compound: CC1=C(C=C(C=C1)NC(=O)C2=CC(=CC=C2)C(C)(C)C#N)NC3=CC4=C(C=C3)N=CN(C4=O)C
In short: as §1

[12] = compound: CC1=C(C=C(C=C1)NC(=O)C2=CC(=CC=C2)N(C)C)NC(=O)C3=CC=C(C=C3)O
In short: as §1

[13] = compound: CC1=CC=C(C=C1)SC2=C3C=C(SC3=CN=C2)C(=O)N
In short: as §1

[14] = compound: CC1=NC(=CC=C1)C2=C(N=C(N2)C(C)(C)C)C3=CC4=NC=CN=C4C=C3
In short: as §1

[15] = compound: CCCCN(Cc1ccc(C(=O)NO)cc1)C(=O)Nc1ccccc1 [Nexturastat A]
In short: as §1

[16] = compound: CCCS(=O)(=O)Nc1ccc(F)c(C(=O)c2c[nH]c3ncc(-c4ccc(Cl)cc4)cc23)c1F [vemurafenib]
In short: as §1

[17] = compound: CCCS(=O)(=O)Nc1ccc(F)c(C(=O)c2c[nH]c3ncc(Cl)cc23)c1F
In short: as §1

[18] = compound: CCCc1cc(C)[nH]c(=O)c1CNC(=O)c1cc(-c2ccnc(N3CCN(C)CC3)c2)cc2c1cnn2C(C)C
In short: as §1

[19] = compound: CCN(CC)Cc1ccc2cc(COC(=O)Nc3ccc(C(=O)NO)cc3)ccc2c1 [givinostat]
In short: as §1

[20] = compound: CCN(CCCOc1ccc2c(Nc3cc(CC(=O)Nc4cccc(F)c4)[nH]n3)ncnc2c1)CCOP(=O)(O)O [barasertib]
In short: as §1

Sequence of UniProt Q5QP82 (Q5QP82 whole entry, looked up): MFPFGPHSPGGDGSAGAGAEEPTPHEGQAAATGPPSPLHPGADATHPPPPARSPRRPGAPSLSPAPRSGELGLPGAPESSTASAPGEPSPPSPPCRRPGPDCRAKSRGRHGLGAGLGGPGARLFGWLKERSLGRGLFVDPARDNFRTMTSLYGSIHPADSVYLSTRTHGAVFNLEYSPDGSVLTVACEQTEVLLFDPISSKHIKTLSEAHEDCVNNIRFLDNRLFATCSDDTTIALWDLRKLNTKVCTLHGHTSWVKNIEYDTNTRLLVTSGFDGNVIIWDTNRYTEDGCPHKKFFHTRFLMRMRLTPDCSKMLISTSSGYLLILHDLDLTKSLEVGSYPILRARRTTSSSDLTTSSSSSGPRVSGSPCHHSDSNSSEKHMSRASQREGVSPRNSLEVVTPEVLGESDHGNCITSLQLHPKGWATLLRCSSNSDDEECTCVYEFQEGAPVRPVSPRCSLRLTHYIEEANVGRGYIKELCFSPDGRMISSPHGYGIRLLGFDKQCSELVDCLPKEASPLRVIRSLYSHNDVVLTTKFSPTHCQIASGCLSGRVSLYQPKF
Sequence of UniProt O76075 (O76075 whole entry, looked up): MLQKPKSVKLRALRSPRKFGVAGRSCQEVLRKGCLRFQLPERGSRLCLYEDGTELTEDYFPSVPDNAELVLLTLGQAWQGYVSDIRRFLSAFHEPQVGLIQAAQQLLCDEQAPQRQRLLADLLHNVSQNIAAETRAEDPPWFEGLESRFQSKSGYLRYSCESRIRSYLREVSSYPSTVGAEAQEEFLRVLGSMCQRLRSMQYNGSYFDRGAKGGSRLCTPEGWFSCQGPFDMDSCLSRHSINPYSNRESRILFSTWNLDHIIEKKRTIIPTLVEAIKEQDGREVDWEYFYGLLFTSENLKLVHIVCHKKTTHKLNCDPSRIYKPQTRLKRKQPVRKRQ
Sequence of UniProt Q14118 (Q14118 whole entry, looked up): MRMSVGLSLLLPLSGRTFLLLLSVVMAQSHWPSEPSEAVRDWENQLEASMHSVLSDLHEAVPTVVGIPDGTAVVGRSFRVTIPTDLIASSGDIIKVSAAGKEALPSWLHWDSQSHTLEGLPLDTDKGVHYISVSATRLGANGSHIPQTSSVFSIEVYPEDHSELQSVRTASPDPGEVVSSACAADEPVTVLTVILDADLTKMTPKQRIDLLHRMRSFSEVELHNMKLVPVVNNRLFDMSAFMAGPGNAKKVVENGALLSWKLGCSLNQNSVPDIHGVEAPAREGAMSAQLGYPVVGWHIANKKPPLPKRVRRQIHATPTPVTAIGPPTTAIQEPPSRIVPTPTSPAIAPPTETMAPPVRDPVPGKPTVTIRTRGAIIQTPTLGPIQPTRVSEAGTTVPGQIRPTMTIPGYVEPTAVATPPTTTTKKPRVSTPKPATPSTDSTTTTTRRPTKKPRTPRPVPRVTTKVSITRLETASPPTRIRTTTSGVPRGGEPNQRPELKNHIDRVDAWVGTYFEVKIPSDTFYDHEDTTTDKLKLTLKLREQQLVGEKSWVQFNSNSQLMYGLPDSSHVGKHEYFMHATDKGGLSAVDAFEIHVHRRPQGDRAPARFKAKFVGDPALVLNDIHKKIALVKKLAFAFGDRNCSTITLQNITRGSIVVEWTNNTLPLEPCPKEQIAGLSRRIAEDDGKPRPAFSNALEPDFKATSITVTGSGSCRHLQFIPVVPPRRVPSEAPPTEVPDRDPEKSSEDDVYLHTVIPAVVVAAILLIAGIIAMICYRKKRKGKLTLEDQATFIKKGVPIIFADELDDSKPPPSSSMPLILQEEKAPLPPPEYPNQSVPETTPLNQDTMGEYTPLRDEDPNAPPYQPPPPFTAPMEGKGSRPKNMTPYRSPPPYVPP
Sequence of UniProt P12259 (P12259 whole entry, looked up): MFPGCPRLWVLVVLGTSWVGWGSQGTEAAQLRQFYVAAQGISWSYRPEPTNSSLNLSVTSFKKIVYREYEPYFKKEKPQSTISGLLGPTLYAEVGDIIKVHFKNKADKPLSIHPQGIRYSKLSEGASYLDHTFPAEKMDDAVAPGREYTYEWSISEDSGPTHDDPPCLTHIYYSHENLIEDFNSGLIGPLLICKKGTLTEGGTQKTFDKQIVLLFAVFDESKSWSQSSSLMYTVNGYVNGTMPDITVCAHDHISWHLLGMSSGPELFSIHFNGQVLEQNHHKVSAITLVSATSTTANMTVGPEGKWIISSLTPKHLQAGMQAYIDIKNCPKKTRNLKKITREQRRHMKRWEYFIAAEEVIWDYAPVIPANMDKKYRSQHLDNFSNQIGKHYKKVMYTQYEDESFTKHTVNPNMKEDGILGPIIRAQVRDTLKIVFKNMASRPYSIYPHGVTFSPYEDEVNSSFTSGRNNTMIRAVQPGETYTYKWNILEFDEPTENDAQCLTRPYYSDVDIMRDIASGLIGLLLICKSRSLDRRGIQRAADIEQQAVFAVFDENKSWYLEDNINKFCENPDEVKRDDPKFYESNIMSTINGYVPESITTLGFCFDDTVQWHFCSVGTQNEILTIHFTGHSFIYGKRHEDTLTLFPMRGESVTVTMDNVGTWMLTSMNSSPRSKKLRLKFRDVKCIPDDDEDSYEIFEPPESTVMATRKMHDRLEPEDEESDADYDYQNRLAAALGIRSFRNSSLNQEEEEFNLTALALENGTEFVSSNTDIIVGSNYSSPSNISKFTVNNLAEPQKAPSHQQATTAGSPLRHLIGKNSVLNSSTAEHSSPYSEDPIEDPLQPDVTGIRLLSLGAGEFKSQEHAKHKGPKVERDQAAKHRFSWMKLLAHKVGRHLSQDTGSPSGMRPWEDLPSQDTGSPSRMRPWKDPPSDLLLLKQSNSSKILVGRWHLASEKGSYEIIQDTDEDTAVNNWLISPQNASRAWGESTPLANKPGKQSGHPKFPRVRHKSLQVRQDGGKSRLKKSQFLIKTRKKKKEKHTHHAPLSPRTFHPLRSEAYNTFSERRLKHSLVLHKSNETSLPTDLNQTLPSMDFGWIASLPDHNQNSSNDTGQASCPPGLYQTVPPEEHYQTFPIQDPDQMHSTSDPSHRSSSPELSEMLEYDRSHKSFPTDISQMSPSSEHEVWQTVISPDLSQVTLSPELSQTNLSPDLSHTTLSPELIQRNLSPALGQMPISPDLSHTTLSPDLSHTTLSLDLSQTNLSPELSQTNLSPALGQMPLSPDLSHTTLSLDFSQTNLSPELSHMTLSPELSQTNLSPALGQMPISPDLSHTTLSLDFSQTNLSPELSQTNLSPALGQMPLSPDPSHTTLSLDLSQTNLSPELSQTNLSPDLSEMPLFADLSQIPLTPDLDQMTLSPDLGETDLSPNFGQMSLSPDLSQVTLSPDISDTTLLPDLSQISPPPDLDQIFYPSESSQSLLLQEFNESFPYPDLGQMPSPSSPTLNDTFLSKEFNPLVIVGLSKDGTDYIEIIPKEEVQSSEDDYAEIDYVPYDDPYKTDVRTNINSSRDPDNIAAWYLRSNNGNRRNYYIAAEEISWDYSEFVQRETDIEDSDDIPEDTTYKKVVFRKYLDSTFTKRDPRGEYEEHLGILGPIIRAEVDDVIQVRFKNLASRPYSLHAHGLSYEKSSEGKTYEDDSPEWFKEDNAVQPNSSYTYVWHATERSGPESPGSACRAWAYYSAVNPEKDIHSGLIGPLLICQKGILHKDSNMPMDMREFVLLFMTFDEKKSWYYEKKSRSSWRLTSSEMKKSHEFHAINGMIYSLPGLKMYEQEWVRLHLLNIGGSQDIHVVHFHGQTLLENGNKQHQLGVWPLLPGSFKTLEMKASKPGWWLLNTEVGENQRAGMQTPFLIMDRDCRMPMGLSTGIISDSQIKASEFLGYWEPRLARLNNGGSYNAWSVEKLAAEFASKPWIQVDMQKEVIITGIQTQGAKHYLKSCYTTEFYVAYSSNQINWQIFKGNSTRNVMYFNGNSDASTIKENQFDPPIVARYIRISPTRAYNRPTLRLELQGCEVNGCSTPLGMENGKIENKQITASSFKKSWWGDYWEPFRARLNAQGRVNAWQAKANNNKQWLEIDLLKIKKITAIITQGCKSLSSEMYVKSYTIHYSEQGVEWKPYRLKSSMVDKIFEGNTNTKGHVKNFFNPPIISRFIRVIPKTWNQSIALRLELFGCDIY
Sequence of UniProt P24534 (P24534 whole entry, looked up): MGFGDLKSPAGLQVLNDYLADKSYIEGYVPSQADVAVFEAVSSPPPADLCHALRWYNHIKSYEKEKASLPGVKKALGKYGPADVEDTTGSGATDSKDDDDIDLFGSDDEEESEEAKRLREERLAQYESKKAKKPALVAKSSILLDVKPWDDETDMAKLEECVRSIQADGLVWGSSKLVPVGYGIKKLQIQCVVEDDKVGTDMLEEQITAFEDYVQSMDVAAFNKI
Sequence of UniProt P68104 (P68104 whole entry, looked up): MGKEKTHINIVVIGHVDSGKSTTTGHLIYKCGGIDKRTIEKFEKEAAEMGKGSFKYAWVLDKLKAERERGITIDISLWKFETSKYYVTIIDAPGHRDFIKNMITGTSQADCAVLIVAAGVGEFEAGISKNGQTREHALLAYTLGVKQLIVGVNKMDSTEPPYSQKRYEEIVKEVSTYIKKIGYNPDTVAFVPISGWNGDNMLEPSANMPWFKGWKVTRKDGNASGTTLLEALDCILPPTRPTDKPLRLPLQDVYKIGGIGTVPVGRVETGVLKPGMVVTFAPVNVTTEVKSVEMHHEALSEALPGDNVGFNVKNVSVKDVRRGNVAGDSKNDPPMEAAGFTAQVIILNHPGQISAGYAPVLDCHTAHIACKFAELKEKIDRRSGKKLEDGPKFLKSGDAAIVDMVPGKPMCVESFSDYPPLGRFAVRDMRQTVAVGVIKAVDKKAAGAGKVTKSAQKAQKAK
Sequence of UniProt Q8NBA8 (Q8NBA8 whole entry, looked up): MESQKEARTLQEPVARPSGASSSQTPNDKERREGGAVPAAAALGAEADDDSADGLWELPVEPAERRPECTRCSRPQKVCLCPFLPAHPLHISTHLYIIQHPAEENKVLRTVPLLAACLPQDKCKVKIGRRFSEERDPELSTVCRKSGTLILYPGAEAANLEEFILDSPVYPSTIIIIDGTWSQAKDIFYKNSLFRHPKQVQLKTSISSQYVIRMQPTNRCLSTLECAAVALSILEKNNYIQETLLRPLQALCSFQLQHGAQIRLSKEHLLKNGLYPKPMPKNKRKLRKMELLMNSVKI

Row | Target | log2 fold change [1] | log2 fold change [2] | log2 fold change [3] | log2 fold change [4] | log2 fold change [5] | log2 fold change [6] | log2 fold change [7] | log2 fold change [8] | log2 fold change [9] | log2 fold change [10] | log2 fold change [11] | log2 fold change [12] | log2 fold change [13] | log2 fold change [14] | log2 fold change [15] | log2 fold change [16] | log2 fold change [17] | log2 fold change [18] | log2 fold change [19] | log2 fold change [20]
1 | F5 (UniProt P12259) | 0.006 | 0.064 | 0.003 | -0.042 | 0.168 | -0.088 | 0.001 | -0.016 | -0.017 | -0.129 | 0.056 | 0.036 | -0.027 | 0.011 | -0.04 | 0.066 | -0.016 | -0.036 | -0.01 | 0.034
2 | EEF1A1 (UniProt P68104) | 0.133 | 0.121 | 0.05 | 0.133 | -0.052 | -0.037 | -0.019 | -0.028 | 0.01 | -0.178 | -0.069 | -0.068 | 0 | 0.052 | 0.086 | 0.031 | 0.022 | 0.089 | -0.044 | 0.052
3 | DLD (UniProt P09622) | 0.079 | 0.007 | 0.043 | -0.004 | -0.043 | -0.125 | -0.029 | 0.001 | 0.014 | -0.008 | -0.045 | 0.025 | 0.008 | 0.013 | -0.058 | -0.021 | -0.01 | 0.029 | -0.06 | 0
4 | CTSC (UniProt P53634) | 0.008 | 0.011 | -0.003 | -0.034 | 0.016 | -0.061 | 0.015 | -0.031 | -0.018 | -0.038 | -0.113 | 0.001 | 0.059 | -0.003 | -0.009 | 0.035 | 0.01 | 0.03 | 0.017 | 0.023
5 | DCAF10 (UniProt Q5QP82) | 0 | 0 | -0.006 | -0.082 | -0.041 | 0.02 | 0.026 | -0.016 | 0.061 | 0.01 | -0.024 | 0.121 | -0.015 | -0.009 | 0.012 | -0.044 | 0.002 | -0.121 | -0.094 | -0.006
6 | DFFB (UniProt O76075) | -0.002 | -0.047 | 0.011 | 0.005 | -0.148 | 0.066 | 0.045 | 0.008 | -0.052 | 0.009 | -0.023 | -0.013 | 0.013 | 0.019 | -0.04 | 0.055 | 0 | -0.109 | -0.059 | 0.034
7 | DHFR (UniProt P00374) | -0.065 | -0.008 | -0.06 | 0.192 | -0.044 | 0.101 | 0.083 | 0.255 | -0.114 | 0.2 | -0.069 | 0.003 | -0.086 | -0.074 | 0.232 | 0.044 | 0.001 | 0.17 | 0.162 | 0.068
8 | ETNK1 (UniProt Q9HBU6) | 0.035 | -0.05 | 0.044 | -0.017 | -0.205 | 0.087 | 0.043 | 0.019 | -0.015 | 0.079 | 0.241 | -0.054 | 0.022 | 0.02 | -0.177 | 0.006 | 0.172 | -0.076 | 0.042 | 0.005
9 | EXOC1 (UniProt Q9NV70) | -0.085 | -0.015 | -0.033 | 0.112 | -0.151 | -0.419 (active) | 0.018 | 0.214 | 0.052 | 0.071 | -0.026 | -0.01 | 0.019 | 0.027 | 0.115 | -0.023 | 0.028 | 0.08 | 0.07 | 0.082
10 | DPP8 (UniProt Q6V1X1) | 0.002 | -0.001 | -0.035 | -0.046 | -0.005 | 0.059 | 0.015 | -0.018 | 0.004 | 0.12 | -0.109 | -0.026 | -0.031 | 0.021 | 0.082 | -0.056 | -0.05 | -0.176 | -0.026 | 0.014
11 | DAG1 (UniProt Q14118) | -0.019 | -0.024 | -0.029 | -0.076 | 0.003 | 0.169 | 0.008 | 0.04 | -0.008 | 0.067 | -0.053 | -0.019 | -0.013 | 0.001 | -0.005 | 0.005 | -0.06 | -0.028 | 0.019 | 0.011
12 | DNAJB1 (UniProt P25685) | -0.059 | -0.011 | -0.017 | 0 | -0.012 | -0.015 | -0.065 | -0.086 | -0.004 | 0.022 | 0.015 | -0.045 | -0.003 | 0.086 | -0.03 | 0.009 | 0.028 | -0.051 | 0.024 | 0.024
13 | DTWD2 (UniProt Q8NBA8) | 0.094 | 0.001 | 0.009 | 0.092 | -0.07 | -0.179 | 0.003 | 0.082 | 0.031 | -0.004 | 0.019 | -0.025 | 0.197 | -0.048 | 0.009 | -0.079 | 0.043 | -0.006 | -0.139 | 0.056
14 | EEF1B2 (UniProt P24534) | -0.01 | -0.054 | 0.009 | 0.003 | 0.011 | -0.069 | 0.04 | 0.001 | -0.027 | 0.047 | 0.024 | -0.025 | -0.007 | 0.031 | 0.031 | 0.024 | 0.02 | -0.009 | 0.023 | 0.055
15 | E2F4 (UniProt Q16254) | -0.025 | -0.009 | -0.073 | 0.011 | -0.072 | -0.167 | 0.038 | 0.001 | 0 | -0.119 | 0.031 | 0.011 | 0.087 | 0.079 | 0.034 | -0.001 | 0.02 | 0.021 | 0.05 | 0.054
16 | FAM117A (UniProt Q9C073) | -0.004 | 0.001 | -0.833 (active) | -0.125 | -0.068 | -0.102 | 0.126 | -0.003 | 0.042 | 0.011 | 0.036 | 0.013 | -0.007 | -0.034 | 0.004 | -0.023 | -0.004 | -0.001 | 0.109 | 0.053
